From PubChem BioAssay (Tox21)
Values joined by “and” are separate entries in the source; they are usually repeats but may differ in a detail not shown here. Equal values may be shown once. Records with an inconclusive call do not appear. Entries that show only a call come without a potency. Active and inactive are the calls of the source. Calls follow the shape of the dose curve; as a rule, active = well fitted curve in the direction sought with a large enough effect in the repeat runs; inconclusive = weak or mixed curves; inactive = no such curve, though single readings can be large; an effect the other way counts as inactive or inconclusive.

Columns and labels:
[1] = A CellTox Green Cytotoxicity Assay to monitor cytotoxicity in HEK293 cells - 32 hour (AID 1224881); also: nearly all actives have a fitted effect of over 40% in size; also: potency is read from the fitted curve at half-maximal effect
Outline: (§1)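 Read-out: fluorescence of a cell-impermeant cyanine dye staining DNA of dead cells, proportional to cytotoxicity. HEK293, 600 cells/well with reagent, compound (23 nL DMSO) added after 5 h; reads at 0, 8, 16, 24, 32, 40 h.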

[2] = A CellTox Green Cytotoxicity Assay to monitor cytotoxicity in HepG2 cells - 0 hour (AID 1224882); also: nearly all actives have a fitted effect of over 35% in size
Outline: (§2)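 HepG2, 600 cells/well premixed w/ CellTox Green; 5 h settle, 37 C/5% CO2; pintool cpd add (DMSO); 37 C, 40 h; fluorescence read at 0, 8, 16, 24, 32, 40 h.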

[3] = A CellTox Green Cytotoxicity Assay to monitor cytotoxicity in HepG2 cells - 32 hour (AID 1224883); also: nearly all actives have a fitted effect of over 50% in size; also: potency is read from the fitted curve at half-maximal effect
Outline: as §2

[4] = A CellTox Green Cytotoxicity Assay to monitor cytotoxicity in HEK293 cells - 8 hour (AID 1224884); also: nearly all actives have a fitted effect of over 35% in size; also: potency is read from the fitted curve at half-maximal effect
Outline: as §1

[5] = qHTS RealTime-Glo MT Cell Viability Assay in HepG2 cells - 16 hour (AID 1224885); also: nearly all actives have a fitted effect of over 50% in size; also: potency is read from the fitted curve at half-maximal effect
Outline: (§3)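 Cells + NanoLuc/prosubstrate dispensed (600 cells/well) → 5 h at 37 C/5% CO2 → compounds in DMSO transferred → 40 h incubation at 37 C, luminescence read at 0, 8, 16, 24, 32, 40 h.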

[6] = qHTS RealTime-Glo MT Cell Viability Assay in HEK293 cells - 24 hour (AID 1224886); also: nearly all actives have a fitted effect of over 50% in size; also: potency is read from the fitted curve at half-maximal effect
Outline: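 Tox21 10K qHTS, HEK293, 600 cells/well, RealTime-Glo reagent co-dispensed with cells; 5 h preincubation, compound by pintool, 37 C, luminescence at 0–40 h.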

[7] = qHTS RealTime-Glo MT Cell Viability Assay in HEK293 cells - 8 hour (AID 1224887); also: nearly all actives have a fitted effect of over 50% in size; also: potency is read from the fitted curve at half-maximal effect
Outline: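 Luminescence readout at each listed time point; HEK293, 600 cells/well, RealTime-Glo MT reagent added with cells; compounds pinned (23 nL in DMSO) after 5 h at 37 C; continuous culture at 37 C.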

[8] = A CellTox Green Cytotoxicity Assay to monitor cytotoxicity in HEK293 cells - 16 hour (AID 1224888); also: nearly all actives have a fitted effect of over 35% in size; also: potency is read from the fitted curve at half-maximal effect
Outline: as §1

[9] = qHTS RealTime-Glo MT Cell Viability Assay in HepG2 cells - 0 hour (AID 1224889); also: nearly all actives have a fitted effect of over 50% in size
Outline: as §3

[10] = A CellTox Green Cytotoxicity Assay to monitor cytotoxicity in HepG2 cells - 8 hour (AID 1224890); also: nearly all actives have a fitted effect of over 45% in size; also: potency is read from the fitted curve at half-maximal effect
Outline: as §2

| SMILES | Potency [1] | Potency [2] | Potency [3] | Potency [4] | Potency [5] | Potency [6] | Potency [7] | Potency [8] | outcome [9] | Potency [10] |
| --- | --- | --- | --- | --- | --- | --- | --- | --- | --- | --- |
| C[N+](C)(C)CC1CO1 (configuration not stated) | inactive | inactive | inactive | inactive | inactive | inactive | inactive | inactive | inactive | inactive |
| O=C1CC[C@@]2(O)[C@H]3Cc4ccc(O)c5c4[C@@]2(CCN3CC2CC2)[C@H]1O5 | inactive | inactive | inactive | inactive | inactive | inactive | inactive | inactive | inactive | inactive |
| FC(Cl)(Cl)C(F)(Cl)Cl | inactive | inactive | inactive | inactive | inactive | inactive | inactive | inactive | inactive | inactive |
| CCCCCCCCCCCC[N+](C)(C)CCOc1ccccc1 | 17.4 µM (active) and 23.9 µM (active) | inactive | 13.8 µM (active) and 8.49 µM (active) | 24.6 µM (active) | 43.7 µM (active) and 21.3 µM (active) | 11 µM (active) and 10.7 µM (active) | 43.7 µM (active) and 23.9 µM (active) | 21.9 µM (active) and 23.9 µM (active) | inactive | 55 µM (active) and 26.8 µM (active) |
| OCCSSCCO | inactive | inactive | inactive | inactive | inactive | inactive | inactive | inactive | inactive | inactive |
| c1ccc2sc(SNC3CCCCC3)nc2c1 | inactive | inactive | inactive | inactive | inactive | inactive | inactive | inactive | inactive | inactive |
| CON(C)C(=O)Nc1ccc(Cl)cc1 | inactive | inactive | inactive | inactive | inactive | inactive | inactive | inactive | inactive | inactive |
| CNC(=O)Oc1cccc(N=CN(C)C)c1 | inactive | inactive | inactive | inactive | inactive | inactive | inactive | inactive | inactive | inactive |
| CCc1ccccc1N | inactive | inactive | inactive | inactive | inactive | inactive | inactive | inactive | inactive | inactive |
| C[C@]12CC[C@H]3[C@@H](CCC4=CC(=O)CC[C@@H]43)[C@@H]1CC[C@@H]2OC(=O)CCc1ccccc1 | inactive | inactive | inactive | inactive | inactive | inactive | inactive | inactive | inactive | inactive |
| CCCCCCCCCCCCN(C)C | inactive | inactive | inactive | inactive | inactive | inactive | inactive | inactive | inactive | inactive |
| OC[P+](CO)(CO)CO | inactive | inactive | inactive | inactive | inactive | inactive | inactive | inactive | inactive | inactive |
| C#CC(O)(C=CCl)CC (configuration not stated) | inactive | inactive | inactive | inactive | inactive | inactive | inactive | inactive | inactive | inactive |
| CCOP(=S)(S)OCC | inactive | inactive | inactive | inactive | inactive | inactive | inactive | inactive | inactive | inactive |
| CN(C1CCCCC1)C1CCCCC1 | inactive | inactive | inactive | inactive | inactive | inactive | inactive | inactive | inactive | inactive |
| CCCBr | inactive | inactive | inactive | inactive | inactive | inactive | inactive | inactive | inactive | inactive |
| CCOc1cccc(C2(N3CCN(c4ccccc4)CC3)CCC(C)CC2)c1 (configuration not stated) | inactive | inactive | inactive | inactive | inactive | inactive | inactive | inactive | inactive | inactive |
| CC(C)OC(=O)Cc1ccccc1 | inactive | inactive | inactive | inactive | inactive | inactive | inactive | inactive | inactive | inactive |
| O=C([O-])c1ccccn1.O=C([O-])c1ccccn1.O=C([O-])c1ccccn1.[Cr+3] | inactive | inactive | inactive | inactive | inactive | inactive | inactive | inactive | inactive | inactive |
| CCOP(=O)(SC(C)CC)N1CCSC1=O (configuration not stated) | inactive | inactive | inactive | inactive | inactive | inactive | inactive | inactive | inactive | inactive |
| O=C(O)c1cc(Cl)ccc1Cl | inactive | inactive | inactive | inactive | inactive | inactive | inactive | inactive | inactive | inactive |
| Cc1cnc(C2=NC(C)(C(C)C)C(=O)N2)c(C(=O)O)c1 (configuration not stated) | inactive | inactive | inactive | inactive | inactive | inactive | inactive | inactive | inactive | inactive |
| CC[N+]1(CCOC(=O)C(O)(c2ccccc2)c2ccccc2)CCCCC1 | inactive | inactive | inactive | inactive | inactive | inactive | inactive | inactive | inactive | inactive |
| CCOC(C(=O)OCCN(C)C)(c1ccccc1)c1ccccc1 | inactive | inactive | inactive | inactive | inactive | inactive | inactive | inactive | inactive | inactive |

| SMILES | Potency [1] | Potency [2] | Potency [3] | Potency [4] | Potency [5] | Potency [6] | Potency [7] | Potency [8] | outcome [9] | Potency [10] |
| --- | --- | --- | --- | --- | --- | --- | --- | --- | --- | --- |
| COC(=O)C1(O)c2ccccc2-c2ccccc21 | inactive | inactive | inactive | inactive | inactive | inactive | inactive | inactive | inactive | inactive |
| Nc1cccc2ccccc12 | inactive | inactive | inactive | inactive | inactive | inactive | inactive | inactive | inactive | inactive |
| CC(=O)NNc1ccccc1 | inactive | inactive | inactive | inactive | inactive | inactive | inactive | inactive | inactive | inactive |
| C=CC(=O)NC(C)(C)CC(C)=O | inactive | inactive | inactive | inactive | inactive | inactive | inactive | inactive | inactive | inactive |
| COC1CC(=C(c2cccs2)c2cccs2)C[N+](C)(C)C1 (configuration not stated) | inactive | inactive | inactive | inactive | inactive | inactive | inactive | inactive | inactive | inactive |
| O=C1NC(=O)C(=O)C(=O)N1 | inactive | inactive | inactive | inactive | inactive | inactive | inactive | inactive | inactive | inactive |
| CC(C)(C)OOC(C)(C)CCC(C)(C)OOC(C)(C)C | inactive | inactive | inactive | inactive | inactive | inactive | inactive | inactive | inactive | inactive |
| CCCCCCCCn1sccc1=O | 55.1 µM (active) and 25.7 µM (active) | inactive | 43.7 µM (active) and 22.9 µM (active) | 36.3 µM (active) | 43.7 µM (active) and 16.2 µM (active) | 12.3 µM (active) and 12.9 µM (active) | 39 µM (active) and 40.8 µM (active) | 51.3 µM (active) | inactive | 25.7 µM (active) |
| c1ccc2c(c1)-c1cccc3cccc-2c13 | inactive | inactive | inactive | inactive | inactive | inactive | inactive | inactive | inactive | inactive |
| C[CH2][Hg][S]c1ccccc1C(=O)O | 7.76 µM (active) and 4.77 µM (active) | inactive | 3.09 µM (active) and 2.13 µM (active) | 4.77 µM (active) | 2.45 µM (active) and 2.13 µM (active) | 1.1 µM (active) and 1.34 µM (active) | 3.09 µM (active) and 4.25 µM (active) | 4.77 µM (active) | inactive | 7.76 µM (active) and 2.39 µM (active) |
| CC(C)c1ccc(OP(=O)(Oc2ccc(C(C)C)cc2)Oc2ccc(C(C)C)cc2)cc1 | inactive | inactive | inactive | inactive | inactive | inactive | inactive | inactive | inactive | inactive |
| O=[N+]([O-])O[C@H]1CO[C@H]2[C@@H]1OC[C@H]2O[N+](=O)[O-] | inactive | inactive | inactive | inactive | inactive | inactive | inactive | inactive | inactive | inactive |
| O=C(O)COc1cc(Cl)c(Cl)cc1Cl | inactive | inactive | inactive | inactive | inactive | inactive | inactive | inactive | inactive | inactive |
| CN1C(=O)CN=C(c2ccccc2)c2cc([N+](=O)[O-])ccc21 | inactive | inactive | inactive | inactive | inactive | inactive | inactive | inactive | inactive | inactive |
| CN1C[C@H](C(=O)N[C@]2(C)O[C@@]3(O)[C@@H]4CCCN4C(=O)[C@H](Cc4ccccc4)N3C2=O)C=C2c3cccc4[nH]cc(c34)C[C@H]21 | inactive | inactive | inactive | inactive | 19.6 µM (active) | inactive | inactive | inactive | inactive | inactive |
| O=C(O)c1cc(I)cc(I)c1I | inactive | inactive | inactive | inactive | inactive | inactive | inactive | – | inactive | inactive |
| CCCSP(=S)(OCC)Oc1ccc(SC)cc1 (configuration not stated) | inactive | inactive | inactive | inactive | inactive | inactive | inactive | – | inactive | inactive |
| CCOP(=S)(OCC)SCSc1cc(Cl)ccc1Cl | inactive | inactive | inactive | inactive | inactive | inactive | inactive | inactive | inactive | inactive |
| CC(Cl)C(=O)O (configuration not stated) | inactive | inactive | inactive | inactive | inactive | inactive | inactive | – | inactive | inactive |
| N#CC(C#N)=C(C#N)C#N | inactive | inactive | inactive | inactive | inactive | inactive | inactive | inactive | inactive | inactive |
| CCSCc1ccccc1OC(=O)NC | inactive | inactive | inactive | inactive | inactive | inactive | inactive | inactive | inactive | inactive |
| Nc1cc(Cl)cc(C(=O)O)c1Cl | inactive | inactive | inactive | inactive | inactive | inactive | inactive | inactive | inactive | inactive |
| CCCCC(CC)CO[N+](=O)[O-] (configuration not stated) | inactive | inactive | inactive | inactive | inactive | inactive | inactive | inactive | inactive | inactive |
